The source of these data is PubChem BioAssay (NCI).

The panel holds about 83,000 compounds, 20% with a hit somewhere; the sample as a whole holds those more often.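 Single-concentration screen, 48 h exposure, 96-well plates. Endpoint: percent growth. Below 10 = active.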 Unmarked numbers belong to inactive results. Calls of active or inactive are those of the source.

Among the test systems are SK-MEL-2 melanoma; EKVX NSCLC; SN12C renal; UO-31 renal; TK-10 renal; ACHN renal; CAKI-1 renal; A498 renal; MOLT-4 leukemia; SR leukemia; RPMI-8226 leukemia; OVCAR-8 ovarian; OVCAR-5 ovarian; OVCAR-4 ovarian; SK-OV-3 ovarian; IGROV1 ovarian; OVCAR-3 ovarian; HS 578T breast; NCI/ADR-RES ovarian.
What all share (experiment): NCI-60 one-dose screen, 48 h (100 = growth as untreated, 0 = no growth, -100 = all killed)
What all share (details): 10 µM unless noted

Take `COc1ccccc1CNCCCN1C(=O)c2ccc3c4c(ccc(c24)C1=O)C(=O)N(CCCNCCCCN)C3=O`: the growth was -67.9% (active) in the experiment with SK-MEL-2 melanoma; 8.85% (active) in the experiment on EKVX NSCLC; -39.3% (active) in the experiment on SN12C renal; 11.2% in the experiment with UO-31 renal; -1.84% (active) in the experiment with TK-10 renal; 7.77% (active) with ACHN renal. In addition, the growth with CAKI-1 renal is 33.7%; with A498 renal, -52% (active); in the experiment on MOLT-4 leukemia, 0.762% (active); with SR leukemia, 5.25% (active); in the experiment on RPMI-8226 leukemia, -8.59% (active); in the experiment with OVCAR-8 ovarian it was -7.98% (active). Also, the growth was -12.4% (active) in the experiment on OVCAR-5 ovarian; -84.9% (active) with OVCAR-4 ovarian; 14.2% in the experiment with SK-OV-3 ovarian; 8.53% (active) in the experiment on IGROV1 ovarian; -1.35% (active) with OVCAR-3 ovarian; -7.25% (active) in the experiment on HS 578T breast. Moreover, the growth in the experiment on NCI/ADR-RES ovarian was 42.5%.

For the compound `CC(CN1CCCCC1)C(=O)c1ccccc1` (stereo not drawn), the growth in the experiment with SK-MEL-2 melanoma is 102%; in the experiment on EKVX NSCLC, 104%; in the experiment with SN12C renal, 105%; in the experiment with UO-31 renal, 92.4%; in the experiment on TK-10 renal, 96.7%; in the experiment with ACHN renal, 107%. Moreover, the growth in the experiment on CAKI-1 renal is 101%; in the experiment with A498 renal, 84%; in the experiment on MOLT-4 leukemia, 106%; in the experiment with SR leukemia it was 97.3%; with RPMI-8226 leukemia it was 78%; in the experiment on OVCAR-8 ovarian it was 102%. In addition, the growth in the experiment with OVCAR-5 ovarian is 101%; in the experiment on OVCAR-4 ovarian, 114%; in the experiment on SK-OV-3 ovarian, 106%; in the experiment with IGROV1 ovarian, 109%; in the experiment on OVCAR-3 ovarian, 109%; with HS 578T breast, 103%. For the same compound, the growth in the experiment with NCI/ADR-RES ovarian is 108%.

On to `Cc1cc[c-]cc1.Fc1c[c-]c(-c2ccccn2)c(F)c1.[Pt+2].c1ccc(P(C[PH+](c2ccccc2)c2ccccc2)c2ccccc2)cc1`, for which the growth is 4.88% (active) with SK-MEL-2 melanoma; 7.66% (active) with EKVX NSCLC; 6.18% (active) in the experiment on SN12C renal; 11.4% in the experiment on UO-31 renal; 31.5% with TK-10 renal; -1.88% (active) in the experiment on ACHN renal. The growth with CAKI-1 renal is 0.998% (active); with A498 renal, 9.17% (active); with MOLT-4 leukemia, 10.7%; in the experiment on SR leukemia, 16.8%; with RPMI-8226 leukemia, -4.4% (active); in the experiment on OVCAR-8 ovarian, 11%. The growth in the experiment on OVCAR-5 ovarian was 23.6%; in the experiment on OVCAR-4 ovarian, -2.01% (active); with SK-OV-3 ovarian it was -3.95% (active); in the experiment with IGROV1 ovarian, 23.5%; in the experiment on OVCAR-3 ovarian, 12.9%; in the experiment on HS 578T breast, 39.6%. Also, the growth in the experiment on NCI/ADR-RES ovarian is 87.3%.

Turning to `Cc1ccc(Cc2cnc(NC(=O)c3ccc4noc(-c5ccccc5)c4c3)s2)cc1`, the growth in the experiment on SK-MEL-2 melanoma was 99.7%; in the experiment on EKVX NSCLC, 79.1%; in the experiment on SN12C renal, 85.9%; in the experiment with UO-31 renal, 81.9%; in the experiment with TK-10 renal it was 109%; in the experiment with ACHN renal, 99%. In addition, the growth was 78.2% with CAKI-1 renal; 102% in the experiment on A498 renal; 90.2% in the experiment on MOLT-4 leukemia; 85% with SR leukemia; 79.3% with RPMI-8226 leukemia; 89.1% with OVCAR-8 ovarian. In addition, the growth is 105% with OVCAR-5 ovarian; 86.4% in the experiment with OVCAR-4 ovarian; 108% with SK-OV-3 ovarian; 96.3% in the experiment on IGROV1 ovarian; 107% in the experiment on OVCAR-3 ovarian; 95.7% in the experiment on HS 578T breast. Further, the growth with NCI/ADR-RES ovarian is 92.5%.

As to `COc1cc2c(cc1-c1c(C)noc1C)ncc1nc(C3CCC(F)(F)CC3)n(C3CCC(OC(F)F)CC3)c12` (stereo not drawn), the growth in the experiment with SK-MEL-2 melanoma is 46%; in the experiment with EKVX NSCLC, 53.9%; in the experiment on SN12C renal it was 76.6%; in the experiment with UO-31 renal, 18.2%; with TK-10 renal it was 41.3%; with ACHN renal it was 66.2%. For the same compound, the growth in the experiment on CAKI-1 renal was 52.1%; in the experiment on A498 renal it was 61.2%; in the experiment with MOLT-4 leukemia, 59.7%; with SR leukemia, 33.5%; with RPMI-8226 leukemia, 20%; in the experiment with OVCAR-8 ovarian, 65.2%. Also, the growth was 76.2% with OVCAR-5 ovarian; 50.5% in the experiment on OVCAR-4 ovarian; 17.6% in the experiment with SK-OV-3 ovarian; 70.1% in the experiment on IGROV1 ovarian; 44.6% in the experiment with OVCAR-3 ovarian; 61.4% with HS 578T breast. In addition, the growth in the experiment with NCI/ADR-RES ovarian was 47.4%.

Turning to `COc1cc2c(cc1-c1c(C)noc1C)ncc1nc(C3CCCCC3)n(C3CCC(OC(F)F)CC3)c12` (stereo not drawn), the growth with SK-MEL-2 melanoma was 6.6% (active); in the experiment with EKVX NSCLC, 41.1%; with SN12C renal it was 52.7%; in the experiment on UO-31 renal, 8.28% (active); in the experiment with TK-10 renal, 24.1%; in the experiment with ACHN renal it was 37.4%. Moreover, the growth is 42.7% with CAKI-1 renal; 28.3% in the experiment with A498 renal; 18.4% in the experiment on MOLT-4 leukemia; 16.7% in the experiment with SR leukemia; 4.9% (active) in the experiment with RPMI-8226 leukemia; 40.5% in the experiment with OVCAR-8 ovarian. The growth was 63.5% in the experiment with OVCAR-5 ovarian; 40.3% with OVCAR-4 ovarian; -2.64% (active) in the experiment on SK-OV-3 ovarian; 50.9% with IGROV1 ovarian; 27.8% in the experiment with OVCAR-3 ovarian; 52.2% in the experiment on HS 578T breast. Further, in the experiment on NCI/ADR-RES ovarian, the growth is 30%.

Turning to `NC1=NCc2nc3ccccc3c(=O)n2C1`, the growth was 92.8% with SK-MEL-2 melanoma; 107% in the experiment on EKVX NSCLC; 98% in the experiment with SN12C renal; 70.1% with UO-31 renal; 106% in the experiment on TK-10 renal; 99.5% with ACHN renal. Further, the growth in the experiment with CAKI-1 renal is 92.7%; with A498 renal it was 110%; in the experiment with MOLT-4 leukemia it was 91.2%; in the experiment with SR leukemia it was 93.1%; in the experiment on RPMI-8226 leukemia, 79.1%; with OVCAR-8 ovarian, 102%. In addition, the growth with OVCAR-5 ovarian is 85.8%; in the experiment on OVCAR-4 ovarian, 106%; in the experiment with SK-OV-3 ovarian it was 117%; in the experiment with IGROV1 ovarian, 101%; in the experiment on OVCAR-3 ovarian it was 101%; with HS 578T breast, 111%. Further, the growth in the experiment with NCI/ADR-RES ovarian was 96.8%.
